Screening results deposited in PubChem BioAssay by National Center for Advancing Translational Sciences (NCATS).
JMJD2A Tudor inh: inhibitors of human JMJD2A Tudor domain. 390,000 tested, 4.4% active. O75164. AID 504339. Potency, µM (doses to about 114 µM), most hits filed as inhibitors. AlphaScreen JMJD2A-Tudor / H3K4me3 peptide binding; further: nearly all actives have a fitted effect of over 50% in size
GLS inh: glutaminase GLS (human) inhibition | O94925 | GLS enzymatic activity, qHTS titration | Potency, µM (titrated, usually from 45.5 µM), most hits filed as inhibitors | 410,000 tested, 0.21% active | AID 624170
Target sequence (O94925 whole entry, looked up): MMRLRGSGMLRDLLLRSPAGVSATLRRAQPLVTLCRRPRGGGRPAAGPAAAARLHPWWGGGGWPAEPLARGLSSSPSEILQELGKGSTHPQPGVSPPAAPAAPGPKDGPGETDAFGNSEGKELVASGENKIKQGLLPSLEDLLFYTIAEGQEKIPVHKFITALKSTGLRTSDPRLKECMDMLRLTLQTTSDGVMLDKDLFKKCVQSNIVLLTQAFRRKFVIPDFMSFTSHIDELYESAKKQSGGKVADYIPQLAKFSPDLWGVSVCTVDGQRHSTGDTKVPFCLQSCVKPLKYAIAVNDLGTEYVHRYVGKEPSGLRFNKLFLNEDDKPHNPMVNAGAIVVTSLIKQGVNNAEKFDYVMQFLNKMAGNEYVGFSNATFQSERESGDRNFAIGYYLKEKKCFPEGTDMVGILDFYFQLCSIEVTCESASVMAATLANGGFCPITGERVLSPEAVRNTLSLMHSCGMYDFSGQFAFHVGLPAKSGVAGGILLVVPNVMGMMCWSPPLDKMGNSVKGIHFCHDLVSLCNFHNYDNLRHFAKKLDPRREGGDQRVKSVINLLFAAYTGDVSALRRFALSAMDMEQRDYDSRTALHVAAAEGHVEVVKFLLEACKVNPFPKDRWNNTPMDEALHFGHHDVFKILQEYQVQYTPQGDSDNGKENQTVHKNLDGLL
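Coupled fluorescence readout: glutamate oxidase/HRP/Amplex Red detect glutamate formed by hKGA from L-glutamine (1 mM solution added). Buffer 45 mM KH2PO4 pH 8.2, 0.02% Tween-20; reads at t0 and 30 min RT.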
HP1b chromo inh: inhibitors of HP1-beta chromodomain binding to methylated histone tails. Potency, µM (series often up to 114 µM), hits mostly inhibitors. AlphaScreen HP1-beta / biotin-H3K9me3 peptide binding. 390,000 tested, 0.56% active. AID 540317; further: nearly all actives have a fitted effect of over 70% in size
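AlphaScreen: HP1-beta (50 nM) preformed 30 min with biotin-H3(1-18)K9me3 peptide (50 nM) in PBS pH 7.4, 0.01% Tween-20. Compound added for 30 min at RT, then streptavidin donor/nickel chelate acceptor beads (10 ug/mL) for 30 min.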
BAZ2B inh: blocks human BAZ2B | Q9UIF8 | AlphaScreen BAZ2B-H3K14Ac peptide displacement | Potency, µM (top dose mostly 114 µM), actives largely listed as inhibitors | 360,000 tested, 4.4% active; further: nearly all actives have a fitted effect of over 60% in size
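BAZ2B (50 nM) with biotin-H3(5-23)K14Ac peptide (50 nM) in PBS pH 7.4, 0.01% Tween-20, preformed 30 min, then compound 30 min at room temperature; top concentration 110uM. AlphaScreen streptavidin donor/nickel chelate acceptor beads (10 ug/mL final), 20 min dark, signal read.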
G9a block: G9a (human) methyltransferase inhibition | 350,000 tested, 8.8% active | Potency, µM (top dose mostly 102 µM), most hits filed as inhibitors | G9a H3K9 monomethylation, AlphaScreen, 2 h | Q96KQ7; further: nearly all actives have a fitted effect of over 75% in size
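Enzyme 20 nM + cpd, 15 min RT; add b-H3K9 pep 500 nM / SAM 20 uM; 2 h RT; anti-H3K9me1 Ab 0.5 ug/mL + SA donor / anti-rabbit acceptor beads 20 ug/mL each, 10 min; AlphaScreen read.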
Numbers stand for hits; . = inactive; ? = inconclusive; / = no result given; [ ] = remark or other dose. Sampled rows, rich in hits. Any-hit rate of the full collection: about 10%. The call rests on the fitted dose curve; in most records, active means well fitted curve in the direction sought with a large enough effect; inconclusive means small, poorly fitted or top-dose-only effect, or another doubt; inactive means no such curve, though single readings can be large; an effect the other way counts as inactive or inconclusive.

SMILES	JMJD2A Tudor inh	GLS inh	HP1b chromo inh	BAZ2B inh	G9a block
CCN(CC)S(=O)(=O)c1cc([N+](=O)[O-])ccc1NNC(=O)Nc1ccccc1OC	?	.	.	?	28µM
O=C(O)CSc1nnc(COc2cccc3ccccc23)o1	.	.	.	.	/
Clc1ccccc1N/N=C/c1ccc2c(c1)OCO2	.	25.1µM	.	.	8.91µM
S=c1[nH]nc(C2CCCCC2)n1/N=C/C=C/c1ccccc1	79µM	?	.	?	10µM
Cc1cc(/C=C2/C(=N)N3C(c4ccccc4)=CSC3=NC2=O)c(C)n1-c1ccccc1	.	.	.	.	50.1µM
CC(C)=CC(=O)Nc1ccc(Cl)cc1	.	.	.	.	.
COc1ccc(NC(=O)CN(C)C(=O)c2ccc(N3CCCCC3)c([N+](=O)[O-])c2)cc1	.	.	.	?	50µM
O=C(CCS(=O)(=O)c1ccc(Br)cc1)Nc1ccc(Br)cc1F	.	.	.	50µM	?
Cc1c(NC(=O)c2cn3ccccc3n2)cccc1-n1cnnn1	20µM	.	.	.	?
CCCCOc1cccc(C(=O)N(Cc2ccc(N(C)C)cc2)C2CCS(=O)(=O)C2)c1 (stereo not given)	56µM	.	?	.	.
N#CC1=C(N)SC2(CCCCC2)SC1c1ccccc1 (stereo not given)	?	.	.	.	7.9µM
O=[N+]([O-])c1ccc(C=Nc2ccccc2)cc1	/	.	/	/	/
N#Cc1c(Nc2ccccc2C(F)(F)F)s[nH]c1=O	.	.	.	.	14.1µM
Cc1cc(C(=O)CN2C(=O)C(=O)N(Cc3ccccc3)C2=O)c(C)n1CC1COc2ccccc2O1 (stereo not given)	.	.	.	.	.
CC1=C(C(=O)OC(C)C)C(c2ccc(F)cc2)NC(=O)N1 (stereo not given)	.	.	.	.	?
O=C(COc1ccc2ccc(=O)oc2c1)Nc1ccc(CN2CCOCC2)cc1	.	.	.	.	.
CCOc1ccc(NC(=O)CSc2oc(-c3ccc(C)cc3)nc2S(=O)(=O)c2ccc(C)cc2)cc1	.	.	.	?	.
COCc1cc(=O)[nH]c(Nc2nc3ccccc3o2)n1	79µM	.	.	40µM	.
C=CCn1c(-c2ccccc2)n[nH]c1=S	?	?	.	.	.
CC(C)NC(=S)N/N=C/c1ccc(N2CCOCC2)cc1	.	.	.	.	.
CC(C)(C)c1ccc(C(=O)Nc2ccc(-c3nc4ccccc4o3)c(O)c2)cc1	.	.	.	.	.
COc1ccc(/C=C2\SC(=S)N(CC(=O)N3CCN(C)CC3)C2=O)cc1	.	.	.	.	.
O=C(CCC(=O)Nc1ccc(F)cc1)N/N=C/c1ccncc1	3.55µM	.	.	/	.
O=C(CCn1c(=O)oc2ccccc21)Nc1ccccc1	.	.	.	.	35.5µM
O=C(O)C/C(=C\c1cc2c(cc1Br)OCO2)c1nc2ccccc2s1	.	.	.	.	10µM
SMILES	JMJD2A Tudor inh	GLS inh	HP1b chromo inh	BAZ2B inh	G9a block
C=CCOc1c(CNc2ccc3[nH]c(=O)[nH]c3c2)cccc1OC	45µM	.	?	.	/
Cc1ccc(-c2nc(Nc3ccc(O)cc3)c3ccccc3n2)cc1	?	.	.	.	.
CCn1c(SCC(=O)NNC(=S)Nc2ccccc2)nnc1-c1ccc(Cl)cc1	.	.	.	.	20µM
CCC(C)c1ccccc1NC(=O)CN(C)CCOc1ccc(Cl)cc1 (stereo not given)	.	.	.	.	.
COC(=O)c1ccc(NC(=O)c2ccc3c(c2)NC(=O)C2CCCN32)cc1 (stereo not given)	/	/	/	50µM	10µM
CC(=O)c1ccc(NC(=O)NNS(=O)(=O)c2ccc(F)cc2)cc1	.	.	.	.	.
COc1ccc(OCC(O)CN(CC(O)COc2ccc(OC)cc2)c2cccc(O)c2)cc1 (stereo not given)	?	.	.	45µM	50µM
CCCCn1c(=O)[nH]c(=O)c2c1nc(Cn1ncc(Cl)c(Cl)c1=O)n2CCC	?	.	.	.	35µM
COc1cc(/C=C/C(=O)c2c(O)cc(C)oc2=O)cc(OC)c1O	.	.	.	?	45µM
CC(=O)Nc1ccc(NC(=O)CSc2ccc3nnc(-c4cccnc4)n3n2)cc1	.	.	.	.	31.6µM
O=C(CSc1nnc(SCC(=O)c2ccco2)s1)c1ccco1	20µM	.	?	?	.
O=C1C(=C(I)I)c2ccccc2-c2ccccc21	25µM	.	56µM	/	/
S=c1[nH]nc(-c2cccs2)n1/N=C/c1c(Cl)cccc1Cl	?	.	.	.	1.3µM
C=CCN1C(=O)C(CC(=O)NCC)SC1=Nc1ccccc1OC (stereo not given)	.	.	.	.	.
Cc1cc(NC(=O)CCC(=O)N(CC(=O)NC2CCCC2)Cc2ccc3c(c2)OCO3)no1	.	.	.	.	50µM
COc1ccc(Cc2nc(C(=O)Nc3ccc(Cl)cc3)cs2)cc1	.	.	.	.	.[12.7 µM]
COc1cccc(NC(=O)C(NCC2CCCCC2)c2ccccc2)c1 (stereo not given)	1µM	.	?	?	3.2µM
CC(C)(C)OC(=O)NCC(=O)N1CCC(C(=O)O)CC1	.	.	.	.	.
Brc1cc2c(cc1/C=N/Nc1nc3ccccc3s1)OCO2	.	.	.	.	.
Cc1c(Cl)cccc1NC(=O)CC(c1ccc(F)cc1)N1Cc2ccccc2C1=O (stereo not given)	.	.	.	.	?
Cc1ccc(NC(=O)CN2C(=O)NC3(CCCCCCC3)C2=O)cc1C	.	.	.	.	1.3µM
NC(N)=NS(=O)(=O)c1ccc(NC(=S)NC(=O)Cc2ccc(Cl)cc2)cc1	.	.	.	.	/
Cc1cccc(N2C(=O)c3cccc(Oc4ccc(Cl)cc4)c3C2=O)c1	.	.	.	.	.
Oc1ccccc1-c1n[nH]c(=S)n1Cc1ccco1	5.62µM	.	.	.	?
O=C(NCc1cccc(C(F)(F)F)c1)C1CCCN(c2ncccn2)C1 (stereo not given)	.	.	.	.	.
SMILES	JMJD2A Tudor inh	GLS inh	HP1b chromo inh	BAZ2B inh	G9a block
CCOC(=O)C1=CC[C@@H](c2ccccc2)N(S(=O)(=O)c2ccc(C)cc2)[C@H]1C#N	/	.	/	/	/
CC(C)c1ccc(NC2CCCN(C(=O)c3ccsc3)C2)cc1 (stereo not given)	?	.	.	.	.
CCN1/C(=C/C(=O)c2ccco2)Sc2ccccc21	.	.	.	?	?
O=C(O)c1ccc(NC2=C(Cl)C(=O)c3ccccc3C2=O)cc1	?	.	.	50µM	?
Oc1ccc2ccccc2c1SSc1c(O)ccc2ccccc12	/	/	/	/	6.7µM
CCCn1c(=O)[nH]c(=O)c2c1nc(-c1ccc(C#N)cc1)n2CCOC	.	.	.	.	?
CCn1c(SCC(=O)NC(=O)NC(C)(C)C)nc2ccccc21	11µM	.	?	.	.
FC(F)(F)c1ccccc1CN1CCC(Cc2ccccc2)CC1	13µM	.	?	.	22µM
O=C(CC1OC(=O)c2ccccc21)Nc1cc(S(=O)(=O)N2CCOCC2)ccc1OCC(F)(F)F (stereo not given)	.	.	.	.	13µM
